About 83,000 compounds went through this panel and 20% of them were active in at least one assay; those are over-represented in the sample as a whole.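 Negative percent growth values reflect cell death: -40 means 40% of the cells present at the start died, and -100 means all died.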 Unmarked numbers belong to inactive results. Calls of active or inactive are those of the source. The calls were made as follows: active = growth percent below 10; inactive = the rest.
Key:
Test in all cases: NCI-60 one-dose screen, 48 h (100 = growth as untreated, 0 = no growth, -100 = all killed)
Conditions in all cases: 10 µM unless noted
EKVX NSCLC = system: EKVX NSCLC
UO-31 renal = system: UO-31 renal
TK-10 renal = system: TK-10 renal
ACHN renal = system: ACHN renal
CAKI-1 renal = system: CAKI-1 renal
A498 renal = system: A498 renal
CCRF-CEM leukemia = system: CCRF-CEM leukemia
MOLT-4 leukemia = system: MOLT-4 leukemia
SR leukemia = system: SR leukemia
SN12C renal = system: SN12C renal

SMILES	growth (EKVX NSCLC)	growth (UO-31 renal)	growth (TK-10 renal)	growth (ACHN renal)	growth (CAKI-1 renal)	growth (A498 renal)	growth (CCRF-CEM leukemia)	growth (MOLT-4 leukemia)	growth (SR leukemia)	growth (SN12C renal)
COc1cccc2c(=O)c3c(sc12)c(NCCCNCCO)nc1ccccc13	53.9%	27.4%	58.6%	33.6%	48.1%	14.5%	29.2%	1.38% (active)	0.0565% (active)	
N[C@@H](CC/[N+]([O-])=N/O)C(=O)O	89.3%	94.9%		105%	97.6%	111%	105%	104%	126%	101%
Cc1nc(Nc2ccccn2)sc1C(=O)/C=C/c1ccc(Cl)cc1	27.8%	28.6%		23.2%	27.9%	6.49% (active)	17.1%	17.2%	15.6%	32%
COc1cc(C2C3=C(COC3=O)N(CCO)c3cc4c(cc32)OCCO4)cc(OC)c1O (centres undefined)	41%	60.3%	47.4%	37.2%	39.8%	25.5%	15.5%	29.7%	23%	
CCOC(=O)C1=C(C)c2ccc(OC)c(OC)c2C1	98.8%	95.5%	87.2%	103%	100%	96.3%	93%	87.7%	73.4%	
CNCCNc1nc2ccccc2c2c(=O)c3cc(F)ccc3sc12	71.9%	41.3%	60.2%	37.3%	44%	38.9%	15.5%	-18.9% (active)	13.6%	
COc1cc(/C=C2\CCC/C(=C\c3cc(CN4CCCCC4)c(O)c(OC)c3)C2=O)cc(CN2CCCCC2)c1O	87.3%	58.3%		83.8%	106%	90.9%	45.7%	49.8%	6.77% (active)	72.5%
CCCC(=O)CC(C)=O.CCCC(=O)CC(C)=O.[Cu]	106%	102%		105%	103%	122%	107%	99.2%	85.6%	110%
CCN1C(=O)N(CC)C2Nn3c(s/c(=C\c4ccccc4F)c3=O)=NC21 (centres undefined)	38.4%	65.8%		50.8%	48.1%	43.3%	34.1%	44%	24.5%	53.5%
COc1ccc(OC)c(NC(=O)/C(C#N)=C/c2ccco2)c1	94%	67.8%		93.6%	90.4%	101%		78.7%	74.3%	101%
Cc1cccc(NC(=O)c2sc3nc4c(cc3c2N)CCCC4)c1C	45.4%	50.6%	65.4%	41.3%		4.01% (active)	7.79% (active)	19.3%	34.7%	
OCCNc1nc(Nc2ccc(C3=NN(c4cc(Cl)cc(Cl)c4)C(c4ccc(C(F)(F)F)cc4)C3)cc2)nc(N2CCOCC2)n1 (centres undefined)	71.4%	72%	114%	56.8%	71.3%	82.4%	51%	60.2%	70.5%	
COc1ccc(CCN2C(=O)CCSC2=S)cc1OC	97.4%	79.2%		102%	95.2%	99.3%	73.6%	100%	33.2%	92.3%
O=Cc1c(OCc2cnnn2CC(=O)Nc2ccc(Cl)cc2)ccc2ccccc12	96.6%	73.2%		94.9%	94%	96.7%	110%	90.7%	90.5%	97.3%
Nc1ccc(C2c3ccccc3Oc3ccccc32)cc1	86.3%	81.7%		97.6%	87.2%	124%	94.8%	83%	97.8%	98.5%
Nc1nc(-c2cnccn2)nn1-c1nc2ccccc2s1	94.6%	99.6%	117%	108%	96.8%	118%	97.4%	94.7%	98.4%	
O=C1c2cc(I)ccc2Oc2cc([N+](=O)[O-])ccc2N1c1ccc(Cl)cc1F	93.5%	63.6%	120%	90.3%		91.4%	76.8%	56.6%		

SMILES	growth (EKVX NSCLC)	growth (UO-31 renal)	growth (TK-10 renal)	growth (ACHN renal)	growth (CAKI-1 renal)	growth (A498 renal)	growth (CCRF-CEM leukemia)	growth (MOLT-4 leukemia)	growth (SR leukemia)	growth (SN12C renal)
COc1ccc(Br)c(/C=C2\SC(=Nc3ccc(O)cc3)NC2=O)c1	88.7%	49.8%	96.4%	89.7%	75.8%	97.6%	75%	85.2%	110%	
CC[C@]1(O)C[C@@H]2CN(CCc3c([nH]c4ccccc34)[C@@](C(=O)OC)(c3cc4c(cc3OC)N(C)[C@H]3[C@@](O)(C(=O)OC)[C@H](OC(C)=O)[C@]5(CC)C=CCN6CC[C@]43[C@@H]65)C2)C1	38.8%	41.6%	45.5%	30.1%	4.83% (active)	-12.5% (active)	13.8%	26.5%		
CN(C)/C=C1\SC(=Nc2ccc(Cl)cc2)NC1=O	95.6%	90.4%	111%	103%		94.6%	106%	101%	123%	
COc1cc(/C=C2\CN(S(=O)(=O)c3ccccc3)C/C(=C\c3cc(CN4CCCC4)c(O)c(OC)c3)C2=O)cc(CN2CCCC2)c1O	24.7%	34.7%		12.1%	75.3%	8.57% (active)	7.45% (active)	1.22% (active)	17.5%	-25.8% (active)
CCN(CC)CCNC(=O)C(Cl)=C1C(Cl)=C(Cl)C(Cl)=C1Cl	87.8%	43.6%	59.4%	48.6%	6.11% (active)	71.8%		15%	34.8%	
O=c1c2cc(F)ccc2sc2c(Nc3ccncc3)nc3ccccc3c12	35.8%	-83.3% (active)	78.6%	28.5%	82.5%	63.9%	-27.4% (active)	-36.9% (active)	-4.43% (active)	
COC(=O)[C@@H]1CCCN1C(=O)[C@H]1CCCN1C(=O)[C@@H](Cc1c[nH]c2ccccc12)NC(=S)Nc1cc(C(F)(F)F)cc(C(F)(F)F)c1		28.3%	78.7%	37.2%	22%	57.7%	36.3%	16.3%	5.25% (active)	44.4%
CCOC(=O)c1cc2c(n1Cc1cc(OC)cc(OC)c1)-c1oncc1CCC2		18.5%	56.6%	37.6%	42.2%	-14.5% (active)	9.16% (active)	18%	9.52% (active)	38.3%
NNC(=O)CNC(=O)Nc1n[nH]c(=S)s1		73.6%	107%	94.4%	98.3%	98.3%	93%	89.5%	83.3%	98.1%
Cc1cc(Nc2ccc(OCc3ccccc3)cc2)nc2cc(O)ccc12		44.9%	73.4%	73.8%	72.3%	95.8%	8.27% (active)	26%	-17.5% (active)	78.2%
Cn1c(C(=O)c2cccc3ccccc23)nc2ccccc21		-21.3% (active)	21.3%	11%	-11.9% (active)	36.3%	8.07% (active)	9.16% (active)	4.54% (active)	11.8%
COc1ccc(-c2nnc(COc3ccc(C(=O)/C=C/c4ccco4)cc3)o2)cc1		53.5%	95.3%	85.9%	67.2%	115%	10.7%	41.9%	0.0515% (active)	68.1%
COc1ccc(-c2nc(-c3ccccn3)c(-c3ccccn3)n2CC(C)C)cc1OC1CCCC1		-13.8% (active)	28.5%	16.8%	10.5%	-14.3% (active)	1.08% (active)	-31.7% (active)		8.15% (active)
COc1ccc(-c2nsc3c2NC(=O)CC3c2cccc(OC)c2)cc1 (centres undefined)		46.3%	61.9%	55.1%	32.9%	27.4%	14.2%	32.2%	24.3%	66.9%
NC1(N2SC(S)=C3CCCC=C32)CCCCC1		78.6%	99.5%	102%	97%	101%	105%	87%	86.9%	104%
O=C(Nc1ccccc1O)c1ccc(-c2ccc(Cl)cc2Cl)o1		74%	102%	102%	78.7%	86.4%	75.1%	65.6%	48.7%	89.8%
